Hits are enriched below; roughly 1.6% of the tested compounds scored in any of these assays.
PLAP activator = PLAP enzyme activators, biochemical, luminescence, HTS; purified PLAP enzyme, luminescent substrate read-out; stronger effect = higher value; activation fold at 20 µM; actives 1.2% (n = 96,000); AID 696, 2007; in the data active = activation fold above about 2
Target sequence (P05187 whole entry, looked up): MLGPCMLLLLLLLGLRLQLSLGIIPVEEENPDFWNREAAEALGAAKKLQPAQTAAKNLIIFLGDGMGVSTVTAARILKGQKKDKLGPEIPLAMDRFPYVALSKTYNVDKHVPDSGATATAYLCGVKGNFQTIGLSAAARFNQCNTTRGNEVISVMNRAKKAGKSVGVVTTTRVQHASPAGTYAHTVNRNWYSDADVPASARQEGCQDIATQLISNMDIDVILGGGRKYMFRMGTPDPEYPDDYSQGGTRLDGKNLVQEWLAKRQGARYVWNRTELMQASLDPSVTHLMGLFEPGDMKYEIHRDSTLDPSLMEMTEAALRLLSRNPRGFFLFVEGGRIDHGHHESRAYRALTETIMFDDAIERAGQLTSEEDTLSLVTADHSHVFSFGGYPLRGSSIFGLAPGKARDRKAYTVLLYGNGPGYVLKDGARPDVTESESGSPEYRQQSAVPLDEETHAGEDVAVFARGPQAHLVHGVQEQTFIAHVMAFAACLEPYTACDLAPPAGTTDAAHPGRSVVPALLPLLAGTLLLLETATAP
PTPN22 act = LYP phosphatase activators, primary screen, biochemical, DiFMUP fluorescence, 2 µM; Tyrosine-protein phosphatase non-receptor type 22 (Homo sapiens), Q9Y2R2; recombinant LYP; 0 = plate median, 100 = signal doubled; activation, % at 2 µM; actives 0.11% (n = 96,000);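 active = activation at 2 µM above a set limit, the mean plus 5 SD, cut at about 37% in these data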
LYP inh 2 = PTPN22 phosphatase inhibitors, primary screen, biochemical, DiFMUP fluorescence, 2 µM; actives 0.21% (n = 96,000); recombinant LYP catalytic domain; inhibition, % at 2 µM; AID 640, 2007;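 active = inhibition at 2 µM at or above a set limit, the screen mean plus 3 SD, cut at about 24% in these data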;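 note: 0% = DMSO with enzyme and 100% = enzyme fully blocked by orthovanadate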
TNAP act DEA = human TNAP enzyme activators, primary screen, biochemical, luminescent, intermediate phosphate acceptor level. Alkaline phosphatase, tissue-nonspecific isozyme (Homo sapiens), P05186. purified TNAP, CDP-star luminescence, 100 mM DEA, 30 min; stronger effect = higher value; scale: 0 levamisole-inhibited, 1 vehicle-only enzyme. activation factor at 20 µM. 64,000 tested, under 10 active. AID 813, 2007;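 active = activation factor of at least 2 at 20 µM, relative to controls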
MT1-MMP txn act = MT1-MMP promoter reporter activation – cell-based, luciferase luminescence, primary screen. actives 0.16% (n = 86,000). activation factor at 10 µM. HT1080 MT1-MMP promoter luciferase reporter, overnight; stronger effect = higher value;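 active = activation factor of at least 2 for MT1-MMP transcription at 10 µM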
Starred values were filed as active, the others as inactive; / = not tested or not shown.

SMILES	PLAP activator	PTPN22 act	LYP inh 2	TNAP act DEA	MT1-MMP txn act
Fc1ccc(-n2nnnc2-c2cnc(-c3cccs3)nc2C(F)(F)F)cc1	1	-10	14	/	/
COCCn1c(Cc2ccccc2)nnc1SCc1nc2ccccc2c(=O)[nH]1	1	-25	28*	/	/
COc1cccc(NC2=NC3(CCCCC3)N=C(N)N2)c1	2.8*	5	-4	1	1.2
COc1ccc(N(CC(=O)Nc2ccc(C)c(C)c2)S(=O)(=O)c2c(C)n[nH]c2C)cc1	2.1*	-2	0	1.1	1.1
Cc1cc(C)nc(NC2=NCC(=O)N2c2cccc(Cl)c2)n1	2.1*	-6	7	0.8	1.1
COc1ccc(-c2[nH]ncc2-c2cnn(-c3ccccc3)c2)c(O)c1	2*	17	-20	1.1	/
CCOc1cc(C(c2c(C)[nH][nH]c2=O)c2c(C)[nH][nH]c2=O)ccc1OC(=O)c1cccc([N+](=O)[O-])c1	1.9	-2	1	/	1
CCC/C=C(\CCC)C(NP(=O)(c1ccccc1)c1ccccc1)c1ccc(C(F)(F)F)cc1 (stereo not drawn)	/	/	/	/	1.2
O=C1CC(=C2c3ccccc3-c3ccccc32)C(=O)N1CCN1CCN(c2cccc(Cl)c2)CC1	/	-24	25*	/	1.2
COC(=O)[C@@]1(Cc2ccc(OC)cc2)[C@H]2c3cc(C(=O)N4CCCC4)n(CCc4ccc(OC)c(Br)c4)c3C[C@H]2CN1C(=O)c1ccccc1	/	/	/	/	1.1
Cn1c(SCC(=O)Nc2ccc3nc(SCC(=O)N4CCCC4)sc3c2)nnc1-c1ccccc1	1.6	-10	12	/	/
C[C@@H]1C=C[C@](Cc2ccccc2)(C(=O)NCCCNc2ncc(C(F)(F)F)cc2Cl)N1C(=O)c1ccccc1	/	/	/	/	1.4
O=C(Oc1ccc(Cl)c2cccnc12)N1CCOCC1	0.9	8	-8	0.9	1
CC1CC(C)CN(c2nc3c(c(=O)[nH]c(=O)n3C)n2CCSc2nc3ccccc3o2)C1 (stereo not drawn)	/	/	/	0.9	1
COC(=O)c1ccccc1NC(=O)CSc1n[nH]c(CC(C)C)n1	2.4*	8	-9	0.9	1.3
Cc1cc(-c2c(C)[nH]n(-c3ccc(Cl)cc3)c2=O)n[nH]1	2*	-82	82*	/	/
COc1ccc(Cc2nc(-c3ccc(Cl)cc3)no2)cc1	2*	2	-4	0.8	1.2
Cc1cc(C)nc(NC2=NCC(=O)N2c2ccccc2Br)n1	/	-1	-1	0.9	1.2
O=C(NNC(=S)Nc1ccccc1)c1ccncc1	2*	-15	17	/	/
COc1ccc(-c2cc(NCc3ccccn3)n3ncnc3n2)cc1	/	/	/	2*	1
CCOC(=O)c1ccc(Nc2cc(C)nc3ncnn23)cc1	2*	-5	2	0.9	1.1
CN(Cc1ccccc1)c1nc2c(c(=O)n(C)c(=O)n2C)n1CCCc1ccccc1	2.1*	-1	2	0.9	1.1
CC(C)C(=O)Nc1nc(-c2ccccc2)ns1	/	3	-3	/	2*
CCCc1cc(-c2[nH]ncc2-c2ccc3c(c2)OCCCO3)c(O)cc1O	2.6*	0	-1	1.1	0.9
COc1ccc(C(=O)NNC(=S)NC2CCCCC2)cc1OC	2.5*	-10	11	/	/
SMILES	PLAP activator	PTPN22 act	LYP inh 2	TNAP act DEA	MT1-MMP txn act
Cc1nn(-c2ccc(C(=O)O)cc2)c(=O)c2ccccc12	0.9	-2	0	0.9	1
COc1ccc(S(=O)(=O)N(C)CC(=O)N2CCC(C(N)=O)CC2)cc1Cl	1.2	/	/	0.9	1.1
COC(=O)c1ccccc1NC(=O)CSc1n[nH]c(C)n1	/	-3	1	/	1.2
CC(C)CNC(=S)NNC(=O)c1csc2c1CCCC2	1	-6	9	/	/
Cc1nnc(SCC(=O)N/N=C/c2cn(-c3ccccc3)nc2-c2ccccc2)n1-c1ccccc1	1.4	-22	25*	/	/
CCOc1ncccc1C(=O)OCc1cc(=O)n2c(n1)sc1ccccc12	/	/	/	0.9	/
C=CCn1c(Cc2nc3ccc(Cl)cc3[nH]2)n[nH]c1=S	2.4*	-7	6	1.2	1.1
COC(=O)c1ccc(C(NC(=O)OCc2ccccc2)/C(=C/[C@@H](C)C(=O)NCc2ccncc2)c2cccnc2)cc1 (stereo partly drawn)	/	/	/	/	1.5
CCC(Sc1nc2n[nH]c(C)c2c(=N)n1-c1cccc(Cl)c1)C(=O)NCCOC (stereo not drawn)	2.1*	-8	6	/	1.1
Cc1ccc(NC2=NCC(=O)N2c2ccc3c(c2)OCCO3)c(C)c1	/	-9	12	0.9	1.1
CSCC[C@H](NC(=O)OC(C)(C)C)C(=O)N/N=C/c1c(C)[nH]c(=O)[nH]c1=O	2.2*	10	-5	/	/
CCCOc1ccccc1C1C(C(=O)OC)=CN(C(C)C)C=C1C(=O)OC	2*	-1	0	1.5	1.1
O=C(CN1CCCCC1)Nc1nnc(-c2ccccc2)s1	2*	-1	-3	0.9	1.5
O=C(NCCc1ccccc1)c1ncn[nH]1	1.1	4	-4	0.8	1.2
CCOC(=O)c1c(-c2cccs2)csc1NC(C)=O	/	19	-23	/	1.1
CC(NC(=O)NCc1cccnc1)(C(F)(F)F)C(F)(F)F	1.1	-10	10	0.8	1
COC(=O)[C@@]1(Cc2ccc(OC)cc2)[C@H]2c3cc(C(=O)N4CCCC4)n(Cc4cc(C)n(C)n4)c3C[C@H]2CN1C(=O)c1ccccc1	/	/	/	/	1
Cc1cccc(CNC(=O)c2ccccc2N)c1	0.9	-2	1	0.9	1.1
COc1cccc(-c2nnc(SCc3nc4ccccc4[nH]3)n2N)c1	1.3	-1	-3	1.1	1.3
Cc1cc(S(=O)(=O)Nc2c(C(=O)O)[nH]c3ccccc23)ccc1F	2*	1	-2	0.7	1.3
COC(=O)[C@@]1(Cc2ccccc2)[C@H]2c3cc(C(=O)N(C)C)n(Cc4ccc(S(C)(=O)=O)cc4)c3C[C@H]2CN1C(=O)c1ccccc1	/	/	/	/	1.1
COc1cc(CNCc2ccccn2)ccc1OCc1c(Cl)cccc1Cl	2*	7	-5	/	/
Cc1nn(Cc2cccc(C(=O)N3N=C(C(F)F)CC3(O)C(F)F)c2)c(C)c1[N+](=O)[O-] (stereo not drawn)	1.5	-1	1	/	/
Cc1csc2nc(CCNS(=O)(=O)c3cccs3)cn12	2.9*	9	-10	1.1	1.6
NC1=NC(c2ccc(Br)cc2)n2c(nc3ccccc32)N1 (stereo not drawn)	2.2*	7	-1	1.3	1
COc1ccc(-c2n[nH]c(=S)n2C2CCCCC2)cc1	2*	4	-5	0.9	1.1
CCCc1nc2ccccc2c(=O)n1/N=C/c1c(C)[nH]n(-c2ccc(C)cc2)c1=O	2.1*	10	-10	0.9	1.1

High-throughput results: PubChem BioAssay, several laboratories
